From PubChem BioAssay (EPA / NIEHS)
Calls of active or inactive are those of the source. The calls were made as follows: active = hit-call score of the fitted dose curve at least 0.9, where 1 is the maximum; inactive = score below 0.9.

Experiment: ATG_M_61_CIS: Attagene CIS-FACTORIAL HepG2 Assay for M61 Transcription Factor (Internal Marker) (AID 2282937)
Conditions: HepG2 Attagene CIS-FACTORIAL M61 internal marker reporter; actives raise or lower the signal
Method: ATG_CIS is a cell-based, multiplexed-readout assay that uses HepG2, a human liver cell line, with measurements taken at 24 hours after chemical dosing in a 24-well plate.ATG_M_61_CIS is one of 52 assay component(s) measured or calculated from the ATG_CIS assay. It is designed to make measurements of mRNA induction, a form of inducible reporter, as detected with fluorescence intensity signals by Reverse transcription polymerase chain reaction (RT-PCR) and Capillary electrophoresis technology.Data from the assay component ATG_M_61_CIS was analyzed into 1 assay endpoint. This assay endpoint, ATG_M_61_CIS, was analyzed with bidirectional fitting relative to DMSO as the negative control and baseline of activity. Using a type of inducible reporter, measures of mRNA for gain or loss-of-signal activity can be used to understand the background control at the transcription factor-level as they relate to the gene . Furthermore, this assay endpoint can be referred to as a secondary readout, because this assay has produced multiple assay endpoints where this one serves a background control function. To generalize the intended target to other relatable targets, this assay endpoint is annotated to the background measurement intended target family, where the subfamily is internal marker.
Human liver HepG2 cells are transiently transfected with multiple reporter transcription units (MRTUs) in 6-well plates using FuGene 6 reagent (Roche; 3 ml FuGene/1 mg DNA). The MRTU constructs are regulated by a cis-regulating element (promoter). […] A major difference between the CIS and TRANS system is that in CIS activities of endogenous TFs are measured, whereas the TRANS assay evaluates changes in activities of exogenous, chimeric NR-Gal4 proteins. […] At the end of 24 hour incubation, total RNA was isolated using TriZol reagent (Invitrogen). The isolated RNA is then reverse-transcribed using oligo(dT) primer and Mo-MLV reverse transcriptase (Invitrogen) with DNAse I (Ambion) treatment for 30 min. The one-tenth of the produced cDNA was amplified by PCR using Taq DNA polymerase (Invitrogen) and two reporter sequence-specific primers. The PCR products were fluorescently labeled by primer extension with 6-arboxyfluorescein (6-FAM) 5'-labeled reporter sequence-specific primer (2 min at 95 C, 20 s at 68 C and 10 min at 72 C) and these products were digested with 5U of HpaI (New England Biolabs) for 2h at 37 C. The fragments were purified using Qiaquick PCR columns (Qiagen), analyzed on an ABI 3130xL genetic analyzer (Applied Biosystems) with peak positions identified by using a set of X-rhodamine (ROX)-labeled MapMarker1000 molecular weight standards (BioVentures). The raw capillary electrophoresis data was processed using Attagraph software (Attagene).

Structure (SMILES)	outcome
CCCCCCOC(=O)c1ccccc1C(=O)OCCCCCC	inactive
COS(=O)(=O)OC	inactive
CCNc1nc(NC(C)C)nc(SC)n1	inactive
ClC1=C(Cl)[C@]2(Cl)[C@@H]3[C@@H]4C[C@@H]([C@H]5O[C@@H]45)[C@@H]3[C@@]1(Cl)C2(Cl)Cl	inactive
CCC(C)(c1ccc(O)cc1)c1ccc(O)cc1	inactive
CCOCCOC(C)=O	inactive
CCCCCCCCOC(=O)c1ccccc1C(=O)OCCCCCCCC	inactive
C=CC(N)=O	inactive
O=C(NC(=O)c1c(F)cccc1F)Nc1cc(Cl)c(OC(F)(F)C(F)F)c(Cl)c1	inactive
ClC1=C(Cl)[C@]2(Cl)[C@@H]3[C@@H](Cl)[C@H]4O[C@H]4[C@@H]3C1(Cl)C2(Cl)Cl	inactive
CCCCCCCCCC[N+](C)(C)CCCCCCCCCC	inactive
Oc1c(Cl)c(Cl)c(Cl)c(Cl)c1Cl	inactive
Oc1ccc(C(c2ccc(O)cc2)(C(F)(F)F)C(F)(F)F)cc1	inactive
Cc1cc2c3c(c1)C(c1ccccc1)=N[C@@H](NC(=O)c1ccncc1)C(=O)N3CC2	inactive
CC(c1ccc(O)cc1)(c1ccc(O)cc1)c1ccc(O)cc1	inactive
CN(C)c1nc(=O)n(C2CCCCC2)c(=O)n1C	inactive
CCC(C)(CC)c1cc(NC(=O)c2c(OC)cccc2OC)on1	inactive
O=S(=O)(O)C(F)(F)C(F)(F)C(F)(F)C(F)(F)F	inactive
Cc1ccccc1O	inactive
ClC1=C(Cl)[C@]2(Cl)[C@@H]3[C@H]4C[C@H]([C@@H]5O[C@H]45)[C@@H]3[C@@]1(Cl)C2(Cl)Cl	inactive

Structure (SMILES)	outcome
CCOP(=S)(OCC)SCSC(C)(C)C	inactive
CO/C=C(/C(=O)OC)c1ccccc1COc1cccc(C(F)(F)F)n1	inactive
CN(C)CCO	inactive
O=C(NC(=O)c1cc(F)c(F)cc1Cl)Nc1cc(F)ccc1N1CCC(C(=O)O)CC1	inactive
Cc1cccc([N+](=O)[O-])c1	inactive
CC1=C2C[C@H]3[C@@H](CC=C4C[C@@H](O)CC[C@@]43C)[C@@H]2CC[C@]12O[C@@H]1C[C@H](C)CN[C@H]1[C@H]2C	inactive
C1CC2OC2CC1C1CO1 (stereo not given)	inactive
CCSC(=O)N(CC)C1CCCCC1	inactive
Nc1ccc(-c2ccc(N)cc2)cc1	inactive
N#Cc1ccc(N(CC(N)=O)CC(F)(F)F)cc1C(F)(F)F	inactive
Clc1ccc(Cl)cc1	inactive
O=NN(c1ccccc1)c1ccccc1	inactive
O=C(O)C(F)(F)C(F)(F)C(F)(F)C(F)(F)C(F)(F)C(F)(F)C(F)(F)C(F)(F)C(F)(F)F	inactive
Nn1cnnc1	inactive
Clc1ccc(C(c2ccccc2Cl)C(Cl)(Cl)Cl)cc1 (stereo not given)	inactive
Cc1cccc(C)c1N	inactive
O=C(O)C(F)(F)C(F)(F)C(F)(F)C(F)(F)C(F)(F)C(F)(F)C(F)(F)C(F)(F)F	inactive
C[C@]12CCC(=O)C=C1CC[C@@H]1[C@@H]2CC[C@@]2(C)[C@H]1CC[C@]2(C)O	inactive
O=S(=O)(O)C(F)(F)C(F)(F)C(F)(F)C(F)(F)C(F)(F)C(F)(F)F	inactive
CCCN(CCC)N=O	inactive
